Many of the other results were omitted from the sample, so hits are more common in it than they were.
ClpP mod: qHTS Assay for Activators of ClpP | ATP-dependent Clp protease proteolytic subunit (Bacillus subtilis (strain 168)), P80244 | purified B. subtilis ClpP, FRET peptide cleavage, 20 min | Potency, µM (highest dose often 57.5 µM), for inactives: at the highest dose activity change, negative = active | 1.9% of 340,000 active | AID 651965, 2013; active = well fitted falling curve with a large enough effect; inconclusive = small, poorly fitted or top-dose-only effect; inactive = no such curve, though single readings can be large or run the other way; also: potency is read from the fitted curve at half-maximal effect; the source files actives as falling curves though it sought activators and does not explain the sign; nearly all actives have a fitted effect of over 65% in size
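ClpP 10 microg/mL final, pH 8 Tris/KCl buffer with BSA, glycerol, Tween-20; compound pinned in; FRET-FV substrate; RT 20 min; Ex320/Em430; ΔFRET vs ADEP 5.8 microM, DMSO, no enzyme.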
MBNL1-CUG inh: MBNL1-poly(CUG) RNA binding inhibition | 0.036% of 280,000 active | Q9NR56 | Potency, µM (titrated, usually from 57.5 µM), inactives show top-dose activity change, negative = inhibition, hits mostly inhibitors | AID 2675 | TR-FRET MBNL1-His/biotin-(CUG)12 binding, 665/545 ratio; active = well fitted inhibition curve with a large enough effect in the signal ratio, with a control signal flat, not every such curve was filed as active; inconclusive = small, poorly fitted or top-dose-only effect, or effect the other way, or a change in a side signal; inactive = no such curve, though single readings can be large or run the other way; the % refers to the signal ratio; also: potency is read from the fitted curve at half-maximal effect; % is scaled to controls: 0 for no effect and ±100 for the full control effect
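His-tagged MBNL1 binding to biotinylated (CUG)12 RNA was measured by TR-FRET using terbium anti-His antibody (0.055 ng/ul final) and streptavidin-XL665 (5 nM final). Compounds were titrated 92 nM to 58 uM; 60 min at room temperature.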
Rango complex inh: prevents formation of the Rango-importin beta complex | Q14974 | Rango CFP/YFP FRET sensor + importin beta, 45 min | Potency, µM (series often up to 92.2 µM), without a hit: at the highest dose inhibition of complex formation | 0.031% of 340,000 active;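 also: potency is read from the fitted curve at half-maximal effect; 0% = DMSO wells and 100% = buffer wells lacking importin beta; nearly all actives have a fitted effect of over 15% in size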
Target sequence (Q14974 whole entry, looked up): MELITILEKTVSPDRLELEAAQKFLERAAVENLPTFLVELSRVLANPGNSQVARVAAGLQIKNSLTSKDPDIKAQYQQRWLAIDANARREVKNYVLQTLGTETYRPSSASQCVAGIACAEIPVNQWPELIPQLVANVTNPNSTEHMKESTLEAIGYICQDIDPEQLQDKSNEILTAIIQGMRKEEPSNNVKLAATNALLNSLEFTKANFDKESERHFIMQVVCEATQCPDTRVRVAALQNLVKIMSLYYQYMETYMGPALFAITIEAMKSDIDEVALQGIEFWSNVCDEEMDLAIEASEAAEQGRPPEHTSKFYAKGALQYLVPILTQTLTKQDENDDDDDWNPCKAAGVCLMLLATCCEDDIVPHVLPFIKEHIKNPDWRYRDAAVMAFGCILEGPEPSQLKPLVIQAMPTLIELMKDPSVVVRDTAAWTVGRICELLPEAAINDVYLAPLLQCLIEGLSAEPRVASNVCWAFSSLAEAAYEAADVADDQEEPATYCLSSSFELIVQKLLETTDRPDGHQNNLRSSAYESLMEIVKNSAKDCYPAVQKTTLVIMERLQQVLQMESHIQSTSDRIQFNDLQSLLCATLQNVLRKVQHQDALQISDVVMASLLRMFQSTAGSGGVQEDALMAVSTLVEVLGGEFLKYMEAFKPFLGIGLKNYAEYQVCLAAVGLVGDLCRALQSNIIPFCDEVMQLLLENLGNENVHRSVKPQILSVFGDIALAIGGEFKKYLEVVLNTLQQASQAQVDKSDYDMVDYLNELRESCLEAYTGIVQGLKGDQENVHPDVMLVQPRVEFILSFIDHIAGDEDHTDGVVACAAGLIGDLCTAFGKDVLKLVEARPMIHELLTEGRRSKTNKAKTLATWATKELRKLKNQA
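FRET biosensor Rango (snurportin 1 IBB between N-terminal EYFP and C-terminal Cerulean), 50 nM in PBS/1 mM DTT/0.02% Tween-20/0.1% BSA, preincubated 5 min RT with compound; 0.125 microM importin beta added, 45 min RT, CFP/YFP FRET ratio read.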
CBFb-RUNX1 inh: CBF-beta/RUNX1 interaction disruption; Q01196+Q13951; AlphaScreen CBFb-His/RUNX1-biotin binding, biochemical; Potency, µM (titrated, usually from 59.8 µM), for inactives: top-dose activity, negative = inhibition, actives largely listed as inhibitors; 230,000 tested, under 10 active; active = well fitted curve in the direction sought with a large enough effect; inconclusive = small, poorly fitted or top-dose-only effect, or effect the other way, or another doubt; inactive = no such curve, though single readings can be large or run the other way; also: % of control where 0% means no effect
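Bead-based AlphaScreen assay; binding partners His-tagged CBF-beta and biotinylated RUNX1 at 30 nM each. Compound exposure 15 min after a 20-min protein preincubation; bead step 90 min; all steps at room temperature.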
Rango dissoc inh: inhibition of RanGTP-driven Rango-importin beta dissociation. 0.071% of 340,000 active. AID 540253. Potency, µM (titrated, usually from 46.1 µM), for the others: at the top dose activity change, negative = inhibition. Biochemical FRET Rango-importin beta, RanGTP-induced dissociation. O95149+P62826; also: potency is read from the fitted curve at half-maximal effect; % of control where 0% means no effect; nearly all actives have a fitted effect of over 45% in size
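Recombinant Rango FRET biosensor (EYFP–snurportin 1 IBB–cerulean CFP10) at 0.1 uM premixed with 0.25 uM importin beta in PBS, 1 mM DTT, 0.02% Tween-20, 0.1% BSA. Compound added 5 min; RanGTP-RCC1 (0.6 uM Ran, 2 mM GTP, 0.2 uM RCC1) then triggers release, read at 45 min.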
* hit, by the source's call; ? = inconclusive; · = no result given; ! = repeats disagree. Unless noted, calls follow the shape of the full dose curve.

SMILES | ClpP mod | MBNL1-CUG inh | Rango complex inh | CBFb-RUNX1 inh | Rango dissoc inh
Clc1ccc2nc(-c3ccc(Br)s3)cn2c1 | 20µM* | 45% | -1% | 5% | 14%
COc1ccc(-n2c(N)c(C(=O)NCC3CCCO3)c3nc4ccccc4nc32)c(OC)c1 (stereo unspecified) | 32µM* | 22% | ? | 18% | ?
COc1ccc(N(Cc2nnc3n2CCCCC3)C(=O)Nc2ccc(Cl)cc2)cc1Cl | 1% | · | · | · | ·
CN1CCc2c(sc3c2C(=O)NC(c2ccccn2)N3)C1 (stereo unspecified) | 16µM* | ? | ? | 13% | ?
CCOc1cc2[nH]c(=O)n(CCCCCC(=O)NC(C)CC)c(=O)c2cc1OCC (stereo unspecified) | 5% | · | · | · | ·
CNC(=O)c1c(C)[nH]c(=S)c(C#N)c1-c1ccco1 | -3% | · | ? | -1% | ?
O=c1c2sc3ccccc3c2n(Cc2ccc(F)cc2)c(=O)n1Cc1ccccc1 | -10% | · | · | · | ·
CCOC(=O)N1CCN(CC(O)COc2ccc(CC)cc2)CC1 (stereo unspecified) | 0% | -3% | 4% | · | -13%
COc1cc2ncnc(NCc3ccccc3C)c2cc1OC | -26% | ? | 0% | 10% | 13%
Cc1ccc(-c2nnc3ccc(SCC(=O)c4ccccc4)nn23)cc1 | -24% | · | · | · | ·
COc1ccccc1CNc1ccccc1F | · | 0% | 1% | 11% | 11%
CCCCNc1c(-c2ccc(SC3CCCCC3)cc2)nc2cnccn12 | 28µM* | · | ? | · | ?
Cc1c(C(=O)O)c(-c2ccccc2)nn1-c1ccccc1 | 16µM* | -12% | 1% | 11% | 13%
Cc1cc(C)nc(N2CCC(C(=O)O)CC2)n1 | 20µM* | 4% | 1% | 2% | -24%
OCCNC1=NCCN1 | 32µM* | 4% | 4% | 13% | 17%
CCc1ccc(-c2nc(SCC(=O)NCC3CCCO3)c(-c3ccc(C)cc3)[nH]2)cc1 (stereo unspecified) | 32µM* | · | · | · | ·
COc1ccc(-c2nc3c(c(=O)[nH]c(=O)n3Cc3ccccc3)n2C)cc1 | 35µM* | -10% | ? | 9% | -7%
Cc1cc(OCC(=O)N2CCN(c3ccccn3)CC2)c(C)cc1Br | 35µM* | -7% | 1% | · | -3%
CCN1CCN(Cc2nc3cc(NC(=O)c4cccc([N+](=O)[O-])c4)ccc3n2CC)CC1 | -3% | · | · | · | ·
CN1C(=O)[C@H]2[C@@H](c3ccc(C(F)(F)F)cc3)N[C@]3(CCCN(Cc4ccc(Cl)cc4)C3=O)[C@H]2C1=O | 2% | · | · | · | ·
CCc1ccc(-c2nc3ccc(Br)cc3c(C(=O)O)c2C)s1 | 25µM*! | 438% | 4% | · | -3%
CCOc1ccc(S(=O)(=O)NCc2cccnc2)c2ccccc12 | · | 7% | 1% | · | -8%
CCC1(C)Cc2c(c(=O)n(-c3ccccc3)c3ncnc(N)c23)CO1 (stereo unspecified) | 16µM* | ? | -1% | -1% | 2%
CCOc1ccc(CNC(=O)CS(=O)(=O)c2cccc3nsnc23)cc1 | -4% | · | · | · | ·
O=C(Nc1ccc2oc(-c3cccc4ccccc34)nc2c1)c1ncn[nH]1 | 32µM* | 5% | 3% | -6% | 0%
Cc1nc(NCc2ccco2)c(C#N)c2c1COC(C)(C)C2 | ? | 2% | 1% | -4% | -2%
CCN1CCn2c3c(c4cc(Cl)ccc42)CCCC31 (stereo unspecified) | 16µM* | 14% | 3% | -7% | -14%
COc1ccc(CCNc2cc(C)nc3c(-c4ccccc4)cnn23)cc1OC | 28µM* | 8% | -1% | -4% | -4%
COc1cc(NC(=O)Cc2ccc(OC)c(S(=O)(=O)N3CCOCC3)c2)c(OC)cc1Cl | · | -5% | -2% | · | 2%
